The text below walks through data of ChEMBL document CHEMBL1961873, “Compounds: GSK PKIS; Assays: Nanosyn kinase panel” (2012).

The target in assay [1] is 5'-AMP-activated protein kinase catalytic subunit alpha-2 (Homo sapiens) (UniProt P54646). The note with it: at 1 µM.
Assay [2] addresses T1, NUAK family SNF1-like kinase 1 (Homo sapiens) (UniProt O60285).
T1 sequence (whole entry): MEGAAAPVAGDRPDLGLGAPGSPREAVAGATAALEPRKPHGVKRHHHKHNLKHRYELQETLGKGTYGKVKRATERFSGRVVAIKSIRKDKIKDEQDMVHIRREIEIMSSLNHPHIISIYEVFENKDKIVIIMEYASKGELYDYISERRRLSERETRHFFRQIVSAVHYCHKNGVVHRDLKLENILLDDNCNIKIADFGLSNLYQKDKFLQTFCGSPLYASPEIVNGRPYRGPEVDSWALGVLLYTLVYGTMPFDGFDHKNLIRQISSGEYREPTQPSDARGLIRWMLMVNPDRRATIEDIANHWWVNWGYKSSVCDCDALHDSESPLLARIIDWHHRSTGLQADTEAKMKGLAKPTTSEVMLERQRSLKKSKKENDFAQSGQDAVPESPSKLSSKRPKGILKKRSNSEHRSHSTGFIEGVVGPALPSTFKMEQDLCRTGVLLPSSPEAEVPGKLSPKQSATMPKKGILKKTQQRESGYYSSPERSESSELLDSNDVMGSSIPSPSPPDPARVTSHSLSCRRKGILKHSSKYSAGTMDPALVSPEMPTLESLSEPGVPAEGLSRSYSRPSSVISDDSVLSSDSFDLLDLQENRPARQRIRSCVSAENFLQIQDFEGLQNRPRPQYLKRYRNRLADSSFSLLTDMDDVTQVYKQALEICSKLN
The note with it: at 0.1 µM.

The target in assay [3] is T1, NUAK family SNF1-like kinase 1 (Homo sapiens). The note with it: at 1 µM.
Assay [4] has as its target T2, Serine/threonine-protein kinase BRSK1 (Homo sapiens) (UniProt Q8TDC3).
T2 sequence (whole entry): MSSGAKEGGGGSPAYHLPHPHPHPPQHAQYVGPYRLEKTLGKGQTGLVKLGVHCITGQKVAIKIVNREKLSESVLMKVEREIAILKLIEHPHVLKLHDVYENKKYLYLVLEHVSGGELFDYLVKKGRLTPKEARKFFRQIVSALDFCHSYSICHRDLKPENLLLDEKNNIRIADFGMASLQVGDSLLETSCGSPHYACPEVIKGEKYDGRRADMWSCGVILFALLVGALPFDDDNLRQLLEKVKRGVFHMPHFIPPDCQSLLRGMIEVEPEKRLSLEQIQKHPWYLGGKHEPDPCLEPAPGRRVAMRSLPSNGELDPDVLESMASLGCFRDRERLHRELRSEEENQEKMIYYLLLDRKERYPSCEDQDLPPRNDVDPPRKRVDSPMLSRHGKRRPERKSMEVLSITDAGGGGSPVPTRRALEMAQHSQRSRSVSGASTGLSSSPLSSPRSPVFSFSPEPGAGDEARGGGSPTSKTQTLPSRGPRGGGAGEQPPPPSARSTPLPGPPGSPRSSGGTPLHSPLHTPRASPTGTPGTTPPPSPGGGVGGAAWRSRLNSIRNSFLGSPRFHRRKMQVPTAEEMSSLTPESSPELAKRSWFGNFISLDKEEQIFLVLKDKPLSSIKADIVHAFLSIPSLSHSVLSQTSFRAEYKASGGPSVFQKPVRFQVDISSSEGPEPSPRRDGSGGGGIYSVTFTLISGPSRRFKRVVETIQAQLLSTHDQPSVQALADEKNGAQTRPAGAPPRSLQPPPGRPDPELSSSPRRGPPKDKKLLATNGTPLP
The note with it: at 0.1 µM.

Assay [5] concerns the target T2, Serine/threonine-protein kinase BRSK1 (Homo sapiens). The conditions noted are these: at 1 µM.
Assay [6] concerns the target T3, Serine/threonine-protein kinase BRSK2 (Homo sapiens) (UniProt Q8IWQ3).
T3 sequence (whole entry): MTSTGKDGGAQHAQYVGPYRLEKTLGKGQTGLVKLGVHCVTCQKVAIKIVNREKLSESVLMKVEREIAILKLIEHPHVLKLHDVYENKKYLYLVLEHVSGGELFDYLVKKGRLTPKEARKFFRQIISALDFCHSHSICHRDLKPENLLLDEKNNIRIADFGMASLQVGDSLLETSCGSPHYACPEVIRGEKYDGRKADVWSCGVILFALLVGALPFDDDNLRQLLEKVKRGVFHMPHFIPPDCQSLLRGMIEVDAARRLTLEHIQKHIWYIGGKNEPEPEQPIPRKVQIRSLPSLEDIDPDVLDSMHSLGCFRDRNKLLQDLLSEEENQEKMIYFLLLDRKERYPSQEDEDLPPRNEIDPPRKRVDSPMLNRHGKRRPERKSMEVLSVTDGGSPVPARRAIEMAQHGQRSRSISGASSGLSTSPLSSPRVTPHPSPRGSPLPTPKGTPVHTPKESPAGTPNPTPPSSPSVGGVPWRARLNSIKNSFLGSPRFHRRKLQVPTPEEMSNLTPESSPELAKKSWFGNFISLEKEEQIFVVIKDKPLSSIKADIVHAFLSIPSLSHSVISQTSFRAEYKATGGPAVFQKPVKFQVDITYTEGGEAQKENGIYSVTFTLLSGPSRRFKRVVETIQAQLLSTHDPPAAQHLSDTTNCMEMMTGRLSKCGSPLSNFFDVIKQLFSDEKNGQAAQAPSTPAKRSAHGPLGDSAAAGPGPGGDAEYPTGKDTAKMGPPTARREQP
The note with it: at 0.1 µM.

In assay [7] the target is T3, Serine/threonine-protein kinase BRSK2 (Homo sapiens). The conditions noted are these: at 1 µM.
For assay [8], the target named is Calcium/calmodulin-dependent protein kinase type 1D (Homo sapiens) (UniProt Q8IU85). The conditions noted are these: at 0.1 µM.
Assay [9] shares this target. The conditions noted are these: at 1 µM.
Assay [10] addresses Calcium/calmodulin-dependent protein kinase type II subunit alpha (Homo sapiens) (UniProt Q9UQM7). The note with it: at 0.1 µM.
The target is the same in assay [11]. The conditions noted are these: at 1 µM.
Assay [12] concerns the target Calcium/calmodulin-dependent protein kinase type II subunit delta (Homo sapiens) (UniProt Q13557). The note with it: at 0.1 µM.
Assay [13] has the same target. The conditions noted are these: at 1 µM.
Assay [14] has as its target T4, Calcium/calmodulin-dependent protein kinase type IV (Homo sapiens) (UniProt Q16566).
T4 sequence (whole entry): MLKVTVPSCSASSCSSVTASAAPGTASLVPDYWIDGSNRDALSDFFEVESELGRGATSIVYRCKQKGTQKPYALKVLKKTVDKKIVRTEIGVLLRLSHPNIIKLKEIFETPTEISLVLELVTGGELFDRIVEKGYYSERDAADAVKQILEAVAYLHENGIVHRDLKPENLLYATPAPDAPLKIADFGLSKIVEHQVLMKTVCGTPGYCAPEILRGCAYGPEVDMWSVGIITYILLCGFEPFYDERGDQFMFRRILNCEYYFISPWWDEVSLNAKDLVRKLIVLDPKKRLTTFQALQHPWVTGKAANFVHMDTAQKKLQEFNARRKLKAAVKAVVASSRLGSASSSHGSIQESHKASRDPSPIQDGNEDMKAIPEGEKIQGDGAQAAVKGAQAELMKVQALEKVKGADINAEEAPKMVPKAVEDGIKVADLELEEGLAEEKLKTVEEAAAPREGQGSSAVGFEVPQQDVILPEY
The note with it: at 0.1 µM.

The target of assay [15] is T4, Calcium/calmodulin-dependent protein kinase type IV (Homo sapiens). The conditions noted are these: at 1 µM.
Assay [16] addresses T5, Serine/threonine-protein kinase Chk1 (Homo sapiens) (UniProt O14757).
T5 sequence (whole entry): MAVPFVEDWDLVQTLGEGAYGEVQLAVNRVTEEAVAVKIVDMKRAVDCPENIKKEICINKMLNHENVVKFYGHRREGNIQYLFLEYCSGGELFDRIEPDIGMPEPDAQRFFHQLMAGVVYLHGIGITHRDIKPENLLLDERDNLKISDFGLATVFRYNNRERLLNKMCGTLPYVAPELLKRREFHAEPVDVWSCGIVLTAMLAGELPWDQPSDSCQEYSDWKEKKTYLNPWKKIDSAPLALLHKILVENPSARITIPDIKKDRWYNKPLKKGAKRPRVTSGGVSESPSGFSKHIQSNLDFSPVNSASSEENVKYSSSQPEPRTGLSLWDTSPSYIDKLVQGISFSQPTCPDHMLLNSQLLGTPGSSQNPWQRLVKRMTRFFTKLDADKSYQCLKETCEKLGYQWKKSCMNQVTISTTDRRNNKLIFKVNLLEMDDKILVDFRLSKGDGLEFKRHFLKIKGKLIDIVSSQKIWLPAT
The conditions noted are these: at 0.1 µM.

Assay [17] deals with T5, Serine/threonine-protein kinase Chk1 (Homo sapiens). The note with it: at 1 µM.
Assay [18] deals with Serine/threonine-protein kinase Chk2 (Homo sapiens) (UniProt O96017). The note with it: at 0.1 µM.
For assay [19] the target is unchanged. The note with it: at 1 µM.
The target of assay [20] is Death-associated protein kinase 1 (Homo sapiens) (UniProt P53355). The conditions noted are these: at 0.1 µM.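 Also: reported figure is the mean inhibition of DAPK1.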
Death-associated protein kinase 1 (Homo sapiens), sequence (P53355 whole entry, looked up): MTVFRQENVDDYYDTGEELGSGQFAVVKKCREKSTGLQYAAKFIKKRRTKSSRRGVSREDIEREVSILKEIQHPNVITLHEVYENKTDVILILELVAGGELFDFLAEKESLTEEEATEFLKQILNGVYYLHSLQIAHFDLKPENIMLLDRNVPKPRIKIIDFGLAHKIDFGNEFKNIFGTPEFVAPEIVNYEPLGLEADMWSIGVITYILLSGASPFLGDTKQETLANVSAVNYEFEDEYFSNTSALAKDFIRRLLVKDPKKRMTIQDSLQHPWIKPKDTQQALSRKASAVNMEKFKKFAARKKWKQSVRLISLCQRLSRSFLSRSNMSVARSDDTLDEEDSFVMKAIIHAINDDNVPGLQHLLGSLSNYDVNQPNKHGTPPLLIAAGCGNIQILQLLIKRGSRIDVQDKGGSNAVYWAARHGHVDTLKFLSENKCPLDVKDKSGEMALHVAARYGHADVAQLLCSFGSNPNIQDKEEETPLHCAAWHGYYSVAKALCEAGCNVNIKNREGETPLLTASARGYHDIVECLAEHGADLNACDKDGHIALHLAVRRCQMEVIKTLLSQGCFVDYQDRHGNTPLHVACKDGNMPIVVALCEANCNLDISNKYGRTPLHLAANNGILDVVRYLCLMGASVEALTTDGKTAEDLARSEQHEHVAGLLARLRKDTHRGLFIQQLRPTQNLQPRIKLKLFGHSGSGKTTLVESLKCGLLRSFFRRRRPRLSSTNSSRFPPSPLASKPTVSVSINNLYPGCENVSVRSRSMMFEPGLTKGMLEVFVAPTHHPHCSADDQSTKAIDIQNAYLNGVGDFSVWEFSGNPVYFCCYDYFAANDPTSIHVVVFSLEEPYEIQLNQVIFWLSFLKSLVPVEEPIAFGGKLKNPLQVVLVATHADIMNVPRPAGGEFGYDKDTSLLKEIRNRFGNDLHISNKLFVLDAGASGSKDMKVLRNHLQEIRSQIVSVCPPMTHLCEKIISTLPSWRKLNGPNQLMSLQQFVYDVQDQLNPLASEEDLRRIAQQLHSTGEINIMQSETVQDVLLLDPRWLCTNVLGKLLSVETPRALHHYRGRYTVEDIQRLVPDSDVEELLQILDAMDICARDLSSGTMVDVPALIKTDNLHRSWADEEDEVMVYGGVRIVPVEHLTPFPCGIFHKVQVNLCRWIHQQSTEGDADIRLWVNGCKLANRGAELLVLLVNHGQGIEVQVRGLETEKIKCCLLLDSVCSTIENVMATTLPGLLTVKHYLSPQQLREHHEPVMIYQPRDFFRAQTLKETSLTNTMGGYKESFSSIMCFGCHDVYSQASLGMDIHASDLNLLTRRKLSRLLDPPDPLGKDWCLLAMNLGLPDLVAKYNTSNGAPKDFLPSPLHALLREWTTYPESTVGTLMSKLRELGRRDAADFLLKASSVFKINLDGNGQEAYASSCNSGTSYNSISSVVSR

Calcium/calmodulin-dependent protein kinase type II subunit delta (Homo sapiens), sequence (Q13557 whole entry): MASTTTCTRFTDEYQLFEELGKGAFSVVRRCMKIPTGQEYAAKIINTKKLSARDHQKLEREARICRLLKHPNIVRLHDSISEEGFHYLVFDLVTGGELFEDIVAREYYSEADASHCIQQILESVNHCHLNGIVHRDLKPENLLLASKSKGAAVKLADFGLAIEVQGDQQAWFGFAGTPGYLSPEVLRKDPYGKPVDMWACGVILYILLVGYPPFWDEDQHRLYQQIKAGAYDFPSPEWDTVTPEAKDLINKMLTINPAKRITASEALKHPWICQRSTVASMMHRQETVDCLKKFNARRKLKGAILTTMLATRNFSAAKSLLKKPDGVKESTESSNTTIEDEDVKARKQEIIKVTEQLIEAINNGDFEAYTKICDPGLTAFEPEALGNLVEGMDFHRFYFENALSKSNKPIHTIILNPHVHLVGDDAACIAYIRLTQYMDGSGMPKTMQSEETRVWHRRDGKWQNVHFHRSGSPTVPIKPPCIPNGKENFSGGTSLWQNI
5'-AMP-activated protein kinase catalytic subunit alpha-2 (Homo sapiens), sequence (P54646 whole entry, looked up): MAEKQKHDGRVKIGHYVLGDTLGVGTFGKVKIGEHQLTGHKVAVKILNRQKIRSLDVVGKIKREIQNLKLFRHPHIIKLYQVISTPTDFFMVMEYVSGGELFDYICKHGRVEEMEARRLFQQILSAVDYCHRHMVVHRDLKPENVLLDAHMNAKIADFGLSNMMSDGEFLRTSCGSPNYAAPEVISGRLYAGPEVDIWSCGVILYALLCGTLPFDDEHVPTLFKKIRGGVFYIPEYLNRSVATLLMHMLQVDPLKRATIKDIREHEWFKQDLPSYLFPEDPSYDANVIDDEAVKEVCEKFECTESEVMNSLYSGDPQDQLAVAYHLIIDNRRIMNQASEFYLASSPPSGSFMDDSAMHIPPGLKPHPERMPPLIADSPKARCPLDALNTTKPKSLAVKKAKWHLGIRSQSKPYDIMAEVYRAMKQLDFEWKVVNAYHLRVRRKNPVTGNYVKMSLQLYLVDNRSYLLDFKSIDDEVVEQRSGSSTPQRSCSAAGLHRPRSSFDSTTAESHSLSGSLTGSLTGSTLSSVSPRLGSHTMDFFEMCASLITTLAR
Calcium/calmodulin-dependent protein kinase type II subunit alpha (Homo sapiens), sequence (Q9UQM7 whole entry): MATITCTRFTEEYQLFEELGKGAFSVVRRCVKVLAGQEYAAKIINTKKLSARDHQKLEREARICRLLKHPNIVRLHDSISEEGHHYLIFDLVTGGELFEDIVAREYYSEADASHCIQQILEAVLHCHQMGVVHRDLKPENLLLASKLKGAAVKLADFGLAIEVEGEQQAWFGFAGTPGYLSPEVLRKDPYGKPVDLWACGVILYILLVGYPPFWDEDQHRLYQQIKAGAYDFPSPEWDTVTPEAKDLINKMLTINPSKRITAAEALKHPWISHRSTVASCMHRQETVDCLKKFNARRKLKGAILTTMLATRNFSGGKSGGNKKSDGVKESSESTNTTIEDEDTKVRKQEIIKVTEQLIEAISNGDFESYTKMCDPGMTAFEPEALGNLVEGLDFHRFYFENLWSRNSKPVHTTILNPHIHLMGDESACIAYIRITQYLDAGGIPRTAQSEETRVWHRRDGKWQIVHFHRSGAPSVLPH
Serine/threonine-protein kinase Chk2 (Homo sapiens), sequence (O96017 whole entry): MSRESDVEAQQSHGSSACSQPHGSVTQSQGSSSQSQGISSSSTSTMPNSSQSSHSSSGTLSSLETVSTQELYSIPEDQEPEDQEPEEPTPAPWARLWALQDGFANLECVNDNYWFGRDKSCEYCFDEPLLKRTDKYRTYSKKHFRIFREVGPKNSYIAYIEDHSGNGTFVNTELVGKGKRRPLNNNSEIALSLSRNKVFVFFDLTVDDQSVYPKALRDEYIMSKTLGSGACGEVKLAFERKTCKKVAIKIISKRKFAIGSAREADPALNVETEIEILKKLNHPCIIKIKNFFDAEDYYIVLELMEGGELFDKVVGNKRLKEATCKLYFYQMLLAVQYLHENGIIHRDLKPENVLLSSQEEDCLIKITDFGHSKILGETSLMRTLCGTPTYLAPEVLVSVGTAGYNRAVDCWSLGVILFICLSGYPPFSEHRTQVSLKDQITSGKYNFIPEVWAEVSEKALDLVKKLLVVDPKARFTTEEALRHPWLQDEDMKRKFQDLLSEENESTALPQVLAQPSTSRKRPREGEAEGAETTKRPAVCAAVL
Calcium/calmodulin-dependent protein kinase type 1D (Homo sapiens), sequence (Q8IU85 whole entry, looked up): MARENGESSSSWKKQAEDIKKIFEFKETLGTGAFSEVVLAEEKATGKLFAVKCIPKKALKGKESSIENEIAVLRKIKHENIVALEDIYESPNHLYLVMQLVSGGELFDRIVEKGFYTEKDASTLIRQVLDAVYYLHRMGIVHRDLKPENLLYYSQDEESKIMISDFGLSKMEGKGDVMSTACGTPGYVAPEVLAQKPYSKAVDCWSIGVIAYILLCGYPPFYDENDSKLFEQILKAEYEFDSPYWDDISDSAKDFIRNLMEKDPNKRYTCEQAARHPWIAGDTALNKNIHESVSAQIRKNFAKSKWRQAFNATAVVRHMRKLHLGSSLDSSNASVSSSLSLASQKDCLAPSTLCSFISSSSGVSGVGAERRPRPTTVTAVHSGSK

Take `Cc1nnc(-c2ccc(C)c(-c3ccc(C(=O)Nc4cccc(C#N)c4)cc3)c2)o1`: the inhibition in assay [1] was determined as 2.95%; in assay [2] it was 2.98%; in [3], 2.37%; in [4], 0.93%; in assay [5], 1.01%; in assay [6], 2.39%. Moreover, the inhibition in [7] amounted to 4.23%; in [8], 0.65%; in [9], 0.26%; in assay [10], 1.97%; in assay [11] it was 1.16%; in assay [12] it was 1.1%. The inhibition was 1.51% in assay [13]; -1.55% in assay [14]; -0.84% in assay [15]; 0.73% in assay [16]; 0.92% in assay [17]; 1.03% in assay [18]. Further, the inhibition is 4.05% in [19] and 3.42% in [20].

On to `O=C(Nc1n[nH]c2nc(-c3ccco3)c(Br)cc12)C1CC1`, for which the inhibition in assay [1] is 5.5%; in assay [2] it was -2.45%; in assay [3], 4.11%; in [4], 3%; in assay [5], 12.9%; in [6], 3.32%. The inhibition in [7] was determined as 11.5%; in assay [8], 0.93%; in assay [9] it was 1.36%; in assay [10], 4.38%; in [11], 2.92%; in assay [12], 3.12%. Further, the inhibition in [13] stood at 4.6%; in assay [14] it was 1.47%; in assay [15], 2.02%; in assay [16], 3.44%; in [17] it was 4.35%; in [18] it was 2.64%. Further, the figures for the inhibition in assay [19] and in [20] were 2.71% and 3.14%, respectively.

Take `COc1ccc(-c2nn3ncccc3c2-c2ccnc(Nc3ccc(Cl)c(C(F)(F)F)c3)n2)cc1`: the inhibition is -8.45% in assay [1]; -1.07% in [2]; -2.34% in assay [3]; 1.4% in assay [4]; 1.98% in [5]; 2.7% in [6]. Further, the inhibition was 4.49% in [7]; -0.51% in assay [8]; -1.4% in assay [9]; 1.97% in assay [10]; 0.35% in [11]; 0.24% in [12]. For the same molecule, the inhibition in [13] is -0.01%; in assay [14], -1.57%; in assay [15], -4.24%; in [16] it was -0.59%; in assay [17], -3.23%; in assay [18], 1.35%. For the same molecule, the inhibition amounted to 2.73% in [19] and 1.96% in assay [20].
